Measured values: PubChem BioAssay AID1347076 (National Center for Advancing Translational Sciences (NCATS), 2019)
Hit rate of the full screen: of about 400,000 compounds, about 13,000 (3.2%) were called active. Inconclusive results (about 18%) are left out. Calls follow the shape of the dose curve; as a rule, active = well fitted cell-killing curve with a large enough effect; inconclusive = small, poorly fitted or top-dose-only effect, or effect the other way; inactive = flat fitted curve, though single readings scatter. The list comes from a sample in which actives are over-represented; it also holds similar structures and randomly drawn compounds. Where a call stands in place of a potency, no number is given.

assay: qHTS assay for MDR1-selective chemotherapeutics: Primary screen using the drug-selected MDR subline cells KB-V1; settings: KB-V1 MDR cells viability, CellTiter-Glo, 72 h; series mostly up to 46.1 µM; also: nearly all actives have a fitted effect of over 60% in size
Excerpt: A prime difficulty in effectively treating cancer is the development of cellular resistance to multiple structurally unrelated anticancer drugs, a phenomenon known as multidrug resistance (MDR). […] Numerous strategies to overcome P-gp-mediated MDR have been explored, including the design of drugs that evade recognition and efflux, and development of inhibitors to block efflux and restore drug accumulation. […] An alternative approach is to exploit resistance by identifying drugs that target MDR cells over the non-resistant parental cells from which they were selected. […] The development of MDR1-selective agents represents a new strategy for resolving multidrug resistance, as it remains a long-standing clinical challenge for cancer chemotherapy.
Our goal is to identify compounds that selectively kill P-gp-expressing MDR cells. We will identify MDR1-selective compounds by comparing toxicity of compounds in the screening library against parental, drug-naive (KB-3-1) adenocarcinoma cells as well as their drug-selected MDR sub-line (KB-V1). The differential toxicity of compounds against these two cell lines will be used to identify MDR1-selective compounds, whose cytotoxicity is potentiated, rather than diminished, by P-gp expression. This assay will be utilized to conduct a quantitative high-throughput screen (qHTS) in collaboration with the NIH Chemical Genomics Center to identify selective agents, and probe hits arising from the screen will be validated using secondary assays and characterized through a well-established follow-up research program. This screen was run against the entire NCGC library collection of about 400,000 compounds.
NIH Molecular Libraries Probe Production Network [MLPCN]
NIH Chemical Genomics Center [NCGC]
PI: Michael Gottesman, National Cancer Institute, NIH
Briefly, 5 microL of media containing either KB-V1 cells (columns 1-2, 4-48) are dispensed into Greiner white, treated solid-bottom 1536-well assay plates (media-only control is added to column 3). Compounds are then transferred via Kalypsys pin tool equipped with 1536-pin array (10 nL slotted pins, V&P Scientific, San Diego, CA). Following addition of compound, the plates are incubated at 37 degrees C for 72 hours. CellTiter-Glo (2.5 µL/well) is then added, and the plates are read in a ViewLux reader (Perkin-Elmer, clear luminescence filter, 1 second exposure, 1x binning) following a 10 minute incubation. All cells are dispensed in DMEM phenol-red free media containing 10% FBS.
Library plates were screened starting from the lowest and proceeding to the highest concentration. Vehicle-only plates, with DMSO being pin-transferred to columns 5-48, will be inserted uniformly at the beginning and the end of each library in order to monitor and record any shifts in the background, which can be affected by reagent dispensers or loss in enzyme activity over time. Screening data will be corrected, normalized, and concentration-effect relationships will be derived by using publicly-available NCGC, NCATS curve fitting algorithms (http://ncgc.nih.gov/pub/openhts).
Potency is read from the fitted curve at half-maximal effect.

Structure (SMILES) | Potency
COc1ccc(-c2ccc(=O)n(CC(=O)Nc3ccc(Br)cc3F)n2)cc1 | inactive
O=C(Cc1cccs1)Nc1cccc(-c2nc3ccccc3[nH]2)c1 | 16.4 µM (active)
CCN(CC(=O)Nc1ccccc1OC)C(=O)CC1CC2CCC1C2 (configuration not stated) | 16.4 µM (active)
COc1ccc(C(=O)Nc2cc(C)ccc2NC(=O)COc2ccccc2)cc1 | inactive
Cc1ccc(S(=O)(=O)N2CCN(C(=O)COC(=O)c3c(C)noc3C)CC2)c(C)c1 | inactive
Cc1ccccc1NC(=O)C1CCN(C(=O)NC2CCCCC2)CC1 | inactive
CCCCc1c(-c2ccc(Cl)cc2)ncn1CCc1ccccc1OC | 13 µM (active)
CC(C)n1ncc2c(C(=O)NCc3ccccc3CN(C)C)cc(C3CC3)nc21 | inactive
O=C(Nc1ccc(Br)cn1)c1ccc([N+](=O)[O-])o1 | inactive
CC(NC(=O)c1cccc2ccccc12)c1ccc2c(c1)CCCC2 (configuration not stated) | 20.6 µM (active)
O=C(CSc1ncc(-c2ccccc2)[nH]1)Nc1ccc(F)cc1F | inactive
C[C@@H]1CN([C@H](C)CO)C(=O)c2cc(Br)cnc2O[C@@H]1CN(C)Cc1cncnc1 | inactive
COc1cc(N=Cc2c(O)[nH]c3ccccc23)cc(OC)c1OC | 4.11 µM (active)
Cc1ccc(S(=O)(=O)Nc2nc(C)cc(-n3nc(C)cc3C)n2)cc1 | inactive
COc1ccc(C(=O)OCC(=O)c2ccc(C)c(S(=O)(=O)N3CCOCC3)c2)cc1OC | inactive
CCc1nc2cccnc2n1-c1ccc(CC(=O)Nc2c(C)cccc2C)cc1 | inactive
C=CCn1c2c(c3ccccc31)CCC2 | inactive
CC1(Oc2ccccc2-c2ccno2)CCN(Cc2ccc(-c3ccccc3)o2)C1 (configuration not stated) | inactive
CCCNC(=O)C1(C)CCCN(C(=O)c2cccc(OC(C)=O)c2C)C1 (configuration not stated) | inactive
Cc1ccc(S(=O)(=O)N2C[C@H]3C(=O)C[C@@H](c4cccc5ccccc45)N(S(=O)(=O)c4ccc(C)cc4)[C@H]3C[C@H]2c2ccc(Cl)cc2)cc1 | inactive
CCOC(=O)c1cnc(SCC(=O)Nc2cccc(OC)c2)nc1N | inactive
CC(=O)Nc1ccc(SC[C@H](Cc2ccccc2)N2CC[C@@H](C)CCC2=O)cc1 | inactive
CCOc1ccccc1N(CC)C(=O)c1cc2ccc3cccnc3c2[nH]1 | inactive
C[C@@H]1CN([C@H](C)CO)C(=O)c2cc(-c3ccc(F)cc3)cnc2O[C@H]1CN(C)C(=O)c1ccc(F)cc1 | inactive
Cc1ccc(S(=O)(=O)N2CCOCC2)cc1C(=O)NCc1ccc(F)cc1 | inactive

Structure (SMILES) | Potency
COc1ccc(NC(=O)CCC(=O)Nc2cc(OC)c(NC(=O)c3ccco3)cc2OC)c(OC)c1 | inactive
O=C1OCCC1=COCCCCOC=C1CCOC1=O | inactive
CC(C)Oc1cc(F)ccc1-c1cc(C(=O)Nc2cccc(Cl)c2)[nH]n1 | inactive
CCOc1ccccc1CNS(=O)(=O)c1cc(-c2cc(C)no2)ccc1C | inactive
Cc1nn(CC(=O)NCc2ccccn2)c(C)c1[N+](=O)[O-] | inactive
O=C(c1ccc(Oc2ccc(Cl)cc2)c([N+](=O)[O-])c1)N1CCCC1 | inactive
Cc1ccccc1C1=NC(C(F)(F)F)(C(F)(F)F)c2c(n(-c3ccc(F)cc3)c(=O)[nH]c2=O)N1 | 14.6 µM (active)
CCc1nc(N2CCN(C(C)=O)CC2)c2c3c(sc2n1)CCCC3 | inactive
Nc1cccc(OCCCCCOc2cccc(N)c2)c1 | inactive
COc1cccc(NC(=O)C2CCN(c3cc(C)nc4c(-c5ccc(Cl)cc5)c(C)nn34)CC2)c1 | inactive
Cc1cccc2nc(CSc3nc4[nH]ncc4c(=O)n3-c3cccc(Cl)c3)cc(=O)n12 | 23.1 µM (active)
Cc1ccc(C(O)c2ncc(-c3ccccc3F)[nH]2)cc1F (configuration not stated) | inactive
Cc1nc(Cl)cc(N/N=C/c2ccccc2)n1 | inactive
COCCN(CCOC)S(=O)(=O)c1ccc(/C(O)=C(\C#N)c2nc3ccccc3[nH]2)cc1 | inactive
CCOc1ccccc1NC(=O)Cn1c(=O)n(Cc2ccccc2)c(=O)c2c(C)c(C(=O)N(C)C)sc21 | inactive
O=C(O)C(=Cc1ccc([N+](=O)[O-])cc1)CCc1ccccc1 | inactive
Oc1[nH]c2ccccc2c1N=Nc1c(F)c(F)c(F)c(F)c1F | inactive
O=C(OCc1cc(=O)n2nc(C3CC3)sc2n1)c1ccccc1Cl | inactive
COc1ccc(C(=O)OCC(=O)Nc2cc(C)on2)cc1F | inactive
Cc1ccc(C(=O)Nc2c(-c3ccccc3)[nH][nH]c2=O)cc1 | inactive
COc1ccc(S(=O)(=O)N2CCC(C(=O)NCc3ccco3)CC2)cc1C | inactive
CN1OC[C@@H]2CN(C(=O)c3ccc(-c4ccccc4)cc3)[C@H](c3ccc(-c4cccc(F)c4)cc3)C[C@@H]21 | inactive
COc1ccc(CN2C(=O)CC(Cc3ccc(C)cc3)C2=O)cc1OC (configuration not stated) | 18.4 µM (active)
CCC(=O)N1Cc2cc(C(=O)NCc3cccc(F)c3)nc(-c3cccc(C4=CCCC4)c3)c2[C@H]1CCO | inactive
O=C1c2cccc3cccc(c23)N1CN1CCN(c2ccccn2)CC1 | 5.8 µM (active)

Structure (SMILES) | Potency
CCc1nnc(SCC(=O)Nc2cc(OC)ccc2OC)nc1CC | inactive
COc1ccc2c(c1)C(c1cccs1)=NNC(c1cccnc1)=N2 | inactive
Cc1ccccc1-c1ccc2c(c1)O[C@@H](CN(C)Cc1ccc(C(=O)O)cc1)[C@@H](C)CN([C@H](C)CO)S2(=O)=O | inactive
O=C(O)CCCCCNc1ncnc2ccc(Br)cc12 | inactive
O=C(c1ccc(S(=O)(=O)N2CCOCC2)cc1)N1CCN(c2ccccc2)CC1 | 16.4 µM (active)
Cc1ccc(Cl)cc1-n1ncc2c(N3CCC(C(N)=O)CC3)ncnc21 | inactive
O=S(=O)(c1cccc(C(F)(F)F)c1)N1CCN(c2nc(-c3cccs3)nc3ccccc23)CC1 | inactive
CCCS(=O)(=O)c1c(Nc2ccccc2C)sc(C(=O)c2ccccc2)c1N | inactive
CC(Cc1cccs1)NC(=O)c1cccc(Cl)c1 (configuration not stated) | inactive
CCCC(=O)N1CCC1(C)C(=O)NS(=O)(=O)c1ccc(Cl)cc1 (configuration not stated) | inactive
CC(C)CCNC(=O)CN(C(=O)Cn1nnc(-c2ccc(F)cc2)n1)C1CCCC1 | 10.3 µM (active)
CCc1nc2ccc(C(=O)N(C)Cc3ccco3)cn2c1N(C)C(=O)Cc1ccccc1 | inactive
OC(c1ccc(Cl)c(F)c1)c1ncc(-c2ccccc2Cl)[nH]1 (configuration not stated) | inactive
O=C(CCNC(=O)c1ccccc1)Nc1nc2ccccc2s1 | inactive
O=C(Nc1ccccc1C(F)(F)F)c1nc(S(=O)(=O)Cc2ccccc2F)ncc1Cl | inactive
COc1ccc(OC)c(C(O)c2ncc(-c3cccc(C(F)(F)F)c3)[nH]2)c1 (configuration not stated) | inactive
CSc1ncnc2c1ncn2CCCNCc1cccs1 | inactive
CC(=O)Nc1nonc1-c1nc2ccccc2n1Cc1ccccn1 | inactive
CCn1c(Cc2ccccc2)nnc1SCC(=O)Nc1ccccc1 | 20.6 µM (active)
Cc1ccc2nc(CNC(=O)c3ccccc3)[nH]c2c1 | inactive
O=c1c2ccccc2n(Cc2cccc(Cl)c2)c(=O)n1Cc1ccccc1 | inactive
O=C1c2ccccc2NC(c2ccc(-c3cccc(Cl)c3)o2)N1O (configuration not stated) | 4.61 µM (active)
Oc1cc2c(cc1O)CN(C(=S)NCCc1ccc(Cl)cc1)CCC2 | 14.6 µM (active)
CC(C)Oc1ccc(CCc2n[nH]c(=S)n2Cc2ccccc2)cc1 | 16.4 µM (active)
C[C@@H]1CN([C@@H](C)CO)C(=O)c2cc(NS(C)(=O)=O)ccc2O[C@@H](C)CCCCO[C@H]1CN(C)C(=O)Nc1ccc2c(c1)OCO2 | inactive

Structure (SMILES) | Potency
Cc1ccc2nc(NC(=O)C3CCN(S(=O)(=O)c4ccc5c(c4)oc(=O)n5C)CC3)sc2c1 | inactive
CCn1c(C)c(C)c2cc(C(=O)N3CCN(c4cccc(C)c4C)CC3)ccc21 | inactive
COc1ccc2[nH]c(=O)c(CN(Cc3nnnn3CCc3ccccc3)CC3CCCO3)cc2c1 (configuration not stated) | inactive
CC1(C(=O)O)CCN1C(=O)/C=C/c1ccccc1 (configuration not stated) | inactive
CC(=O)N1CCN(Cc2cc(=O)oc3cc(C)ccc23)CC1 | inactive
COc1ccccc1-c1cc2nc(NCc3cccc(Cl)c3)ccn2n1 | inactive
COc1ccc(COC(=O)NC(C(=O)O)c2ccccc2)cc1 (configuration not stated) | inactive
CCOC(=O)c1ccc(NC(=O)c2csc3c2CCCCC3)cc1 | inactive
O=[N+]([O-])c1ccc2[nH]c3c(c2c1)CCCC3O (configuration not stated) | 20.6 µM (active)
Cc1ccc(-c2nn3c(=O)cc(CN4CCN(S(=O)(=O)c5ccc(Cl)cc5)CC4)nc3s2)cc1 | inactive
CCn1c(C(O)c2cc(OC)ccc2OC)nc2ccccc21 (configuration not stated) | inactive
Cc1ccc(S(=O)(=O)N(C)CC(=O)NCC(c2ccc(F)cc2)N2CCOCC2)cc1 (configuration not stated) | inactive
Cc1sc2nc(-c3ccccc3F)oc(=O)c2c1C | inactive
COc1ccc(C(C)(C)C)cc1NC(=O)CN(C)C1=NS(=O)(=O)c2ccccc21 | inactive
Cc1ccc(OCC(=O)Nc2ccccc2C(=O)NC2CC2)cc1 | 8.2 µM (active)
c1ccc2c(c1)nnn2-c1ccncc1 | inactive
O=C(OCc1ccc(-c2ccccc2)cc1)c1cccc(O)c1 | inactive
O=C(Nc1ccccc1C(=O)N1CCCCCC1)c1ccccc1Cl | inactive
CSCCC(NC(=O)c1ccccc1)C(=O)N1CCN(Cc2ccc(Cl)cc2)CC1 (configuration not stated) | 18.4 µM (active)
COc1ccc(Cn2cc(C(=O)c3ccc(C)cc3)c(=O)c3cc(OC)c(OC)cc32)cc1 | inactive
CCc1ccc(NC(=O)CN2CCSc3ccc(S(=O)(=O)N4CCCC4)cc32)cc1 | 7.31 µM (active)
CN(C)C(=O)c1cccc(-c2cnc3sc(NCc4ccc5c(c4)OCO5)nn23)c1 | inactive
